Laboratory results: PubChem BioAssay AID1159580 (chemical genetic matrix, 2015)
Screen size: about 5,500 compounds; about 2,000 (36%) were called active. About 18% were inconclusive and are not listed. Rule as the data show it: active = normalized growth mostly below about 0.91 (no sharp cut-off); inconclusive = no clear call, values can overlap the other calls; inactive = mostly above about 0.92. This is one part of the list.

Assay: chemical genetic growth profiling, strain panel (AID 1159580);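 also: tested at 20 µM; growth read once vehicle control cultures reached saturation at 30 °C; 1 = growth at the plate median or of vehicle wells; lower values mean less growth of the strain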
Conditions: growth OD

Measured: normalized growth

CC(C)=CCc1c(O)cc2oc(C)cc(=O)c2c1O
inactive: S. cerevisiae deletion strains, locus YJR066W, strain TOR1, hits give low values 0.941 | S. cerevisiae deletion strains, locus YJR075W, strain HOC1, hits give low values 1.03 | S. cerevisiae deletion strains, locus YKL009W, strain mrt4, hits give low values 0.974 | S. cerevisiae deletion strains, locus YKL068W, hits give low values 0.982 | S. cerevisiae deletion strains, locus YKL085W, strain MDH1 (second series), hits give low values 0.983 | S. cerevisiae deletion strains, locus YKL085W, strain MDH1, hits give low values 0.983 | S. cerevisiae deletion strains, locus YKL160W, strain elf1, hits give low values 0.963 | S. cerevisiae deletion strains, locus YKL190W, strain CNB1, hits give low values 1 | S. cerevisiae deletion strains, locus YKR026C, strain gcn3, hits give low values 0.977 | S. cerevisiae deletion strains, locus YKR091W, strain srl3, hits give low values 0.98 | S. cerevisiae deletion strains, locus YLL001W, strain dnm1, hits give low values 0.964 | S. cerevisiae deletion strains, locus YLL026W, hits give low values 0.981 | S. cerevisiae deletion strains, locus YLL041C, strain sdh2, hits give low values 0.979 | S. cerevisiae deletion strains, locus YLR027C, strain aat2, hits give low values 0.983 | S. cerevisiae deletion strains, locus YLR039C, strain RIC1, hits give low values 0.834 | S. cerevisiae deletion strains, locus YLR058C, strain SHM2, hits give low values 0.966 | S. cerevisiae deletion strains, locus YLR102C, strain apc9, hits give low values 0.987 | S. cerevisiae deletion strains, locus YLR221C, strain rsa3, hits give low values 0.95 | S. cerevisiae deletion strains, locus YLR258W, strain gsy2, hits give low values 0.97 | S. cerevisiae deletion strains, locus YLR268W, strain sec22, hits give low values 0.939 | S. cerevisiae deletion strains, locus YLR320W, strain mms22, hits give low values 0.961 | S. cerevisiae deletion strains, locus YLR330W, strain CHS5, hits give low values 0.937 | S. cerevisiae deletion strains, locus YLR342W, strain FKS1, hits give low values 0.974 | S. cerevisiae deletion strains, locus YLR357W, strain rsc2, hits give low values 0.913 | S. cerevisiae deletion strains, locus YLR370C, strain arc18, hits give low values 0.996 | S. cerevisiae deletion strains, locus YLR371W, strain rom2, hits give low values 0.957 | S. cerevisiae deletion strains, locus YLR384C, strain iki3, hits give low values 0.976 | S. cerevisiae deletion strains, locus YLR418C, strain cdc73, hits give low values 0.898 | S. cerevisiae deletion strains, locus YML016C, strain PPZ1, hits give low values 0.997 | S. cerevisiae deletion strains, locus YML032C, strain rad52, hits give low values 0.907 | S. cerevisiae deletion strains, locus YML120C, strain ndi1, hits give low values 0.98 | S. cerevisiae deletion strains, locus YML124C, strain tub3, hits give low values 0.985 | S. cerevisiae deletion strains, locus YMR058W, strain fet3, hits give low values 0.946 | S. cerevisiae deletion strains, locus YMR078C, strain ctf18, hits give low values 0.994 | S. cerevisiae deletion strains, locus YMR125W, strain sto1, hits give low values 0.981 | S. cerevisiae deletion strains, locus YMR129W, hits give low values 0.98 | S. cerevisiae deletion strains, locus YMR205C, strain PFK2, hits give low values 0.954 | S. cerevisiae deletion strains, locus YMR223W, strain ubp8, hits give low values 0.931 | S. cerevisiae deletion strains, locus YMR231W, strain pep5, hits give low values 0.981 | S. cerevisiae deletion strains, locus YMR263W, strain SAP30, hits give low values 0.992 | S. cerevisiae deletion strains, locus YNL067W, strain RPL9B, hits give low values 1.01 | S. cerevisiae deletion strains, locus YNL071W, strain lat1, hits give low values 0.975 | S. cerevisiae deletion strains, locus YNL153C, strain GIM3, hits give low values 0.932 | S. cerevisiae deletion strains, locus YNL183C, strain NPR1, hits give low values 0.91 | S. cerevisiae deletion strains, locus YNL209W, strain ssb2, hits give low values 0.996 | S. cerevisiae deletion strains, locus YNL233W, strain BNI4, hits give low values 0.926 | S. cerevisiae deletion strains, locus YNL248C, strain rpa49, hits give low values 0.968 | S. cerevisiae deletion strains, locus YNL250W, strain rad50, hits give low values 0.993 | S. cerevisiae deletion strains, locus YNL271C, strain bni1, hits give low values 0.98 | S. cerevisiae deletion strains, locus YNL298W, strain CLA4, hits give low values 0.954 | S. cerevisiae deletion strains, locus YNL307C, strain MCK1, hits give low values 0.989 | S. cerevisiae deletion strains, locus YNL322C, strain KRE1 (second series), hits give low values 0.964 | S. cerevisiae deletion strains, locus YNR049C, strain mso1, hits give low values 0.964 | S. cerevisiae deletion strains, locus YNR052C, strain pop2, hits give low values 1 | S. cerevisiae deletion strains, locus YOL012C, strain htz1 1.24 | S. cerevisiae deletion strains, locus YOL147C, strain pex11, hits give low values 0.954 | S. cerevisiae deletion strains, locus YOR001W, strain rrp6, hits give low values 0.981 | S. cerevisiae deletion strains, locus YOR061W, strain CKA2, hits give low values 0.955 | S. cerevisiae deletion strains, locus YOR069W, strain VPS5, hits give low values 0.987 | S. cerevisiae deletion strains, locus YOR070C, strain gyp1, hits give low values 0.983 | S. cerevisiae deletion strains, locus YOR080W, strain dia2, hits give low values 1 | S. cerevisiae deletion strains, locus YOR083W, strain WHI5, hits give low values 0.947 | S. cerevisiae deletion strains, locus YOR106W, strain vam3, hits give low values 0.934 | S. cerevisiae deletion strains, locus YOR136W, strain idh2, hits give low values 0.979 | S. cerevisiae deletion strains, locus YOR144C, strain elg1, hits give low values 0.965 | S. cerevisiae deletion strains, locus YOR231W, strain MKK1, hits give low values 0.958 | S. cerevisiae deletion strains, locus YOR265W, strain rbl2, hits give low values 0.971 | S. cerevisiae deletion strains, locus YOR270C, strain vph1, hits give low values 1.08 | S. cerevisiae deletion strains, locus YOR290C, strain snf2, hits give low values 0.939 | S. cerevisiae deletion strains, locus YOR316C, strain cot1, hits give low values 0.997 | S. cerevisiae deletion strains, locus YPL051W, strain arl3, hits give low values 0.952 | S. cerevisiae deletion strains, locus YPL055C, strain LGE1, hits give low values 0.945 | S. cerevisiae deletion strains, locus YPL078C, strain atp4, hits give low values 0.966 | S. cerevisiae deletion strains, locus YPL106C, strain sse1, hits give low values 0.978 | S. cerevisiae deletion strains, locus YPL240C, strain hsp82, hits give low values 0.982 | S. cerevisiae deletion strains, locus YPL256C, strain CLN2, hits give low values 1.01 | S. cerevisiae deletion strains, locus YPR119W, strain clb2, hits give low values 0.995 | S. cerevisiae deletion strains, locus YPR141C, strain kar3, hits give low values 1 | S. cerevisiae deletion strains, locus YPR163C, strain tif3, hits give low values 0.975 | S. cerevisiae deletion strains, locus YPR167C, strain met16, hits give low values 0.956 | S. cerevisiae strains, strain wild type, hits give low values 0.922
active: S. cerevisiae deletion strains, locus YJR043C, strain POL32, hits give low values 0.847 | S. cerevisiae deletion strains, locus YKR001C, strain vps1, hits give low values 0.723 | S. cerevisiae deletion strains, locus YLR113W, strain HOG1, hits give low values 0.854 | S. cerevisiae deletion strains, locus YLR262C, strain YPT6 (second series), hits give low values 0.781 | S. cerevisiae deletion strains, locus YMR307W, strain GAS1, hits give low values 0.549 | S. cerevisiae deletion strains, locus YOR184W, strain ser1, hits give low values 0.829 | S. cerevisiae deletion strains, strain wtn01, hits give low values 0.891
